The values that follow come from PubChem BioAssay.

SMILES strings stand for the structures. Some of the results follow. Values without a mark were called inactive. The source made the active and inactive calls.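 Rule for the calls, unless noted: active = mean inhibition above about 50% in the one-dose retest (limit read from the data); inactive = the rest.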

Assay [1] addresses Sentrin-specific protease 8 (Homo sapiens) (UniProt Q96LD8). Briefly: human SENP8 peptidase blockers, hit retest – biochemical, luminescence, single concentration, confirmation (AID 488912;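 active = mean inhibition across replicates above about 50%, limit read from the data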). The following applies: Recombinant SENP8, Z-RLRGG-aminoluciferin luminescence, 60 min; at 12.5 µM; active compounds read high.
The target of assay [2] is Sentrin-specific protease 6 (Homo sapiens) (UniProt Q9GZR1). Briefly: inhibition of human SENP6 catalytic domain – biochemical, luminescence, single concentration, confirmation (AID 488915). The following applies: recombinant SENP6, Z-RLRGG-aminoluciferin luminescence; at 12.5 µM; active compounds read high.
Chain of Sentrin-specific protease 6 (Homo sapiens) (Q9GZR1 628-1112 limits assumed): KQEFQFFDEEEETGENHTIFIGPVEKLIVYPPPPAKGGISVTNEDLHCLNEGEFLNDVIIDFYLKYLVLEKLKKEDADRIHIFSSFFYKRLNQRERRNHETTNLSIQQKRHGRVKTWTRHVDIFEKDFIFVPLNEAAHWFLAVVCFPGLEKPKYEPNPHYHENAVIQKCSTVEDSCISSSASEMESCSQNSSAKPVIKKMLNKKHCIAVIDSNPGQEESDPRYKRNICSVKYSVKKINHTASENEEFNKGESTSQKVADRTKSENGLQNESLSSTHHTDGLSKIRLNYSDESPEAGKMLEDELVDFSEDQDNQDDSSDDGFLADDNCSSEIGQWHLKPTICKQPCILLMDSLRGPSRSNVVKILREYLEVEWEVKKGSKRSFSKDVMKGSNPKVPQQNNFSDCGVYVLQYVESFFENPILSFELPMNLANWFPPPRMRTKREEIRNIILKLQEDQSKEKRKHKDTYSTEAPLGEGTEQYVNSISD
The target in assay [3] is Sentrin-specific protease 7 (Homo sapiens) (UniProt Q9BQF6). Briefly: human SENP7 peptidase blockers, hit retest – biochemical, luminescence, single concentration, confirmation (AID 488917). The following applies: recombinant SENP7, Z-RLRGG-aminoluciferin luminescence, 40 min; at 12.5 µM; active compounds read high.
Chain of Sentrin-specific protease 7 (Homo sapiens) (Q9BQF6 706-1050 limits assumed): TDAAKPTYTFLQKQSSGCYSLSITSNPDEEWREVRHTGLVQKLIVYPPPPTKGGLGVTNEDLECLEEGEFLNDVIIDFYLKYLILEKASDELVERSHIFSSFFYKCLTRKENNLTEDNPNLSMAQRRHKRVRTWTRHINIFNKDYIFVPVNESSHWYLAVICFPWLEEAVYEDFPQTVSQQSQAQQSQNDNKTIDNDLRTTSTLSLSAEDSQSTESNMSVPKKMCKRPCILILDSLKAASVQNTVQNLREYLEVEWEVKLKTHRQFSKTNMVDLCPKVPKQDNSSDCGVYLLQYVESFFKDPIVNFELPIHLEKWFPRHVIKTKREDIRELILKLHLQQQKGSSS
In assay [4] the target is Caspase-3 (Homo sapiens) (UniProt P42574). Briefly: human caspase-3 activity blockade, out-of-family – biochemical, single concentration, selectivity assay for SENP inhibitor project, confirmation (AID 488918;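 active = mean inhibition above about 50%, limit read from the data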;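 note: plate controls were enzyme with DMSO for no effect and wells without caspase-3 for full effect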). The following applies: purified caspase-3, Z-DEVD-aminoluciferin luminescence, 60 min; at 12.5 µM; active compounds read high.
Chain of Caspase-3 (Homo sapiens) (P42574 28-227 limits assumed): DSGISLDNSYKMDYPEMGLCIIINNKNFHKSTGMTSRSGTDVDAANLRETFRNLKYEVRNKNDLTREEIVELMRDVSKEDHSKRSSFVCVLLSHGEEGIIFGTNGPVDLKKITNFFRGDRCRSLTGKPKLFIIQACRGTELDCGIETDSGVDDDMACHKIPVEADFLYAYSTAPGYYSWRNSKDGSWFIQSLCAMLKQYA
Assay [5] is described as follows: Ultra-Glo luciferase signal interference – biochemical, single concentration, SENP8 reaction pre-completed, artefact control for SENP inhibitor project, confirmation (AID 488919;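 active = mean inhibition above about 50% when retested at one dose, limit read from the data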;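 note: plate controls were DMSO wells with completed reaction for no effect and substrate without enzyme for full effect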). The following applies: Pre-incubated SENP8/Z-RLRGG-aminoluciferin, luciferase luminescence interference; at 12.5 µM; active compounds read high.

Broadly, the inhibition is the change of the read-out against control, counted positive when it falls.

Chain of Sentrin-specific protease 8 (Homo sapiens) (Q96LD8 whole entry, looked up, the tested form may be a part): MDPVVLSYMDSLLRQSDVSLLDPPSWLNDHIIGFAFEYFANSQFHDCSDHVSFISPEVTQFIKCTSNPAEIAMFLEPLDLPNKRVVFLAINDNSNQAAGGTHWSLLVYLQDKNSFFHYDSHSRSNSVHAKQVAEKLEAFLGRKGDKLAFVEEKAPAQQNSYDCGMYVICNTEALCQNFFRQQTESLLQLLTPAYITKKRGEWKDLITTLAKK

As to `C=CCNC(=S)N1CCN(CCN=Cc2c(C)[nH]n(-c3ccc([N+](=O)[O-])cc3)c2=O)CC1`, the inhibition is 0.7% in assay [1]; 21.1% in assay [2]; 28% in assay [3]; 56.6% (active) in assay [4]; 16.9% in assay [5].
For the compound `COCCN(CCOC)c1nc(N)c2c(N)nc3c(c2c1C#N)CC(=O)N3Cc1ccc(Cl)cc1`, the inhibition in assay [1] was -5.5%; in assay [2], -0.6%; in assay [3] it was 5.3%; in assay [4], 3.6%; in assay [5], -3.7%.
In the case of `CCn1nccc1C(=O)Nc1ccc(Cl)c(Cl)c1`, the inhibition was 61.1% (active) in assay [1]; 57.7% (active) in assay [2]; 80.6% (active) in assay [3]; 35.5% in assay [4]; 66.5% (active) in assay [5].
For `Cc1ccc(S(=O)(=O)Nc2nc3ccccc3nc2N2CCc3ccccc3C2)cc1`, the inhibition in assay [1] is -9.3%; in assay [2], -1.3%; in assay [3], -5.2%; in assay [4] it was 4.5%; in assay [5] it was 4.3%.
Consider `c1ccc(CN=C2Nc3ccccc3CS2)nc1`, for which the inhibition in assay [1] is 48.6%; in assay [2], 41.9%; in assay [3], 74.7% (active); in assay [4] it was 76.5% (active); in assay [5], 57.5% (active).
For `Cc1ccc(-n2cc3ccc([N+](=O)[O-])cc3n2)cc1` the same measures were -5.1%, 20.7%, 61.5% (active), 18.7% and -2.9%.
For `CCSc1nnc(NC(=O)c2ccc(C)cc2)s1` the same measures were 33.7%, 23.5%, 51.1% (active), 27.1% and 2%.
For `COc1cc(NC(=O)COC(=O)c2ccc([N+](=O)[O-])s2)cc(OC)c1OC` the same measures were 79.5% (active), 86.7% (active), 45.8%, 18.4% and 0.3%.
With `Cc1ccnc(NC(=O)c2ccoc2C)c1`, the inhibition was 85.8% (active) in assay [1]; 88.9% (active) in assay [2]; 97.1% (active) in assay [3]; 95.6% (active) in assay [4]; 80.1% (active) in assay [5].
For the compound `COc1ccc(/C=C/c2noc(-c3ccccc3OC(C)=O)n2)cc1`, the inhibition in assay [1] was 55.1% (active); in assay [2], 87.7% (active); in assay [3] it was 94.5% (active); in assay [4] it was 77% (active); in assay [5], 22.7%.
On to `COc1ccc(C(=O)COC(=O)c2ccc([N+](=O)[O-])s2)cc1OC`, for which the inhibition was 4.2% in assay [1]; 46.8% in assay [2]; 7.5% in assay [3]; 14.1% in assay [4]; 6.4% in assay [5].
Turning to `O=C(Cn1ccc([N+](=O)[O-])n1)NCc1cccs1`, the inhibition is -12.3% in assay [1]; -5.9% in assay [2]; -4.5% in assay [3]; -1.1% in assay [4]; -8.7% in assay [5].
In the case of `CN1C(=O)/C(=C\c2cc(Br)cs2)c2ccccc21`, the inhibition in assay [1] is 27.2%; in assay [2], 42.4%; in assay [3] it was 23%; in assay [4], 18%; in assay [5], 12.1%.
For `Cc1cc(NC(=O)c2ccc(F)cc2)ccc1NC(=O)c1ccco1` the same measures were 78.9% (active), 73.5% (active), 93% (active), 88.6% (active) and 14.8%.
For `O=C(Nc1cccnc1Cl)c1cc(-c2ccccc2O)on1`, the inhibition in assay [1] was 8.6%; in assay [2], 17.8%; in assay [3], 16.2%; in assay [4], 8%; in assay [5], 1.6%.
In the case of `Oc1ccc(Br)cc1C=Nc1ccc2[nH]ncc2c1`, the inhibition is 5.1% in assay [1]; 2.1% in assay [2]; -2.2% in assay [3]; -0.8% in assay [4]; -3.9% in assay [5].
For `CC(=NCc1ccco1)c1c(C(F)(F)F)[nH]n(-c2nc3ccccc3s2)c1=O` the same measures were 91.7% (active), 91.9% (active), 99.8% (active), 98.1% (active) and 89.3% (active).
As for `C/C(=N\NC(=O)c1ccoc1C)c1ccccc1O`, the inhibition in assay [1] was 38.5%; in assay [2], 36.8%; in assay [3] it was 80.7% (active); in assay [4] it was 77.3% (active); in assay [5] it was 63% (active).
For `O=C1/C(=C/c2cccs2)CCc2ccccc21` the same measures were 98.3% (active), 99.1% (active), 101% (active), 95.8% (active) and 97.6% (active).
`O=C(Nc1cccc2ccccc12)c1onc2c1CCCC2`: the inhibition is -4.7% in assay [1]; 75% (active) in assay [2]; 93.2% (active) in assay [3]; 78.6% (active) in assay [4]; 81.4% (active) in assay [5].
`O=C(Nc1sc2c(c1C(=O)O)CCC2)c1ccccc1F`: the inhibition is 94.5% (active) in assay [1]; 96.2% (active) in assay [2]; 102% (active) in assay [3]; 96.3% (active) in assay [4]; 94.5% (active) in assay [5].
For the compound `CC1=CC(=C(C#N)c2nc3ccccc3s2)C=C(C)N1c1ccc(F)cc1F`, the inhibition in assay [1] is 12.4%; in assay [2] it was 19%; in assay [3] it was -0.4%; in assay [4], -3.2%; in assay [5] it was -9.8%.
With `COCn1c(COc2ccccc2)nc2ccccc21`, the inhibition in assay [1] was 39.7%; in assay [2], 39.5%; in assay [3] it was 76.4% (active); in assay [4], 74.2% (active); in assay [5], 56% (active).
